Source: PubChem
This excerpt belongs to a sample that is enriched for hits.
TTR transcr act – activators of transthyretin transcription | SH-SY5Y TTR promoter Gaussia luciferase, luminescence; 100% = recombinant luciferase protein wells | activation, % at 16.7 µM | 1.3% of 92,000 active;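 active = activation above the mean of all tested compounds plus 3 SD, cut at about 9.5% in these data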;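 note: cells exposed to compounds for one day before reading; 0% = median of all test compound wells on the plate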
HuH7 TTR inh – counter-screen for TTR activators: TTR transcription inhibitors in HuH7 cells; HuH7 TTR promoter-Gaussia luciferase reporter, luminescence; shares compounds with TTR transcr act; 4% of 1,100 active; inhibition, % at 16.7 µM; AID 1117279;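 active = average inhibition above the solvent-only control wells' mean plus 3 SD, cut at about 15% in these data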;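 note: 0% = cells with DMSO only and 100% = cells with inhibitor control FD; inhibitors lower well luminescence so higher value means more inhibition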
TTR up confirm – human TTR transcription activation, confirmation; SHSY5Y TTR promoter Gaussia luciferase, luminescence; 100% = purified Lucia enzyme wells, no cells; shares compounds with TTR transcr act; activation, % at 16.7 µM; 1,100 tested, under 10 active; AID 1117280;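 active = mean activation above a set limit taken from the earlier primary screen, cut at about 11% in these data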;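 note: 0% = DMSO-treated cells and 100% = recombinant Lucia luciferase without cells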
* = called active by the depositor.

What do the screens show for `CC(NC(=O)OCc1ccccc1)[P+](=O)O` (stereo not drawn)?
TTR transcr act: 0

Results for O=C(Nc1ccc(Cl)c(Cl)c1)c1ccco1 ?
TTR transcr act: -2

How did CC[C@]12CCN(CC3(O)CC3)C(Cc3ccc(O)cc31)C2(C)C do in these assays?
TTR transcr act: 4

Results for O=C(N/N=C/c1c(O)n(-c2ccccc2)c(=O)[nH]c1=O)c1ccncc1 ?
TTR transcr act: 13*; HuH7 TTR inh: 0; TTR up confirm: 0

How did COC(=O)C1=C(c2ccc(OC(F)(F)F)cc2)C[C@@H]2CC[C@H]1N2C(=O)NCc1ccco1 do in these assays?
TTR transcr act: 4

Results for CCOC(=O)C1=C(N)Oc2c(c(=O)oc3ccccc23)C12C(=O)N(C)c1ccccc12 (stereo not drawn) ?
TTR transcr act: 2

Results for C=CCn1c(O)c(C(CC)=NCc2ccc3c(c2)OCO3)c(=O)[nH]c1=O ?
TTR transcr act: -1

How did COP(=O)(OC)C(C)NC(=O)OCc1ccccc1 (stereo not drawn) do in these assays?
TTR transcr act: 6

What do the screens show for `CCCC(=O)Nc1ccc(N2CCN(CC)CC2)c(Cl)c1`?
TTR transcr act: 0

What do the screens show for `CCCC(=O)NC1=C(N2CC2)C(=O)C(NC(=O)CCC)=C(N2CC2)C1=O`?
TTR transcr act: 11*; HuH7 TTR inh: 53*; TTR up confirm: -3

Results for CC(NC(=O)OCc1ccccc1)P(=O)(Oc1ccccc1)Oc1ccccc1 (stereo not drawn) ?
TTR transcr act: 9

What do the screens show for `CC(C)(OOC1(c2ccccc2)NC(=O)c2ccccc21)c1ccccc1` (stereo not drawn)?
TTR transcr act: 2

What do the screens show for `CCCCn1c(O)c(C(=O)/C=C/c2ccc3c(c2)OCO3)c(=O)[nH]c1=O`?
TTR transcr act: 21*; HuH7 TTR inh: 15*; TTR up confirm: 1

What do the screens show for `C=C1[C@@H](C)C2[C@H](Cc3ccccc3)NC(=O)[C@]23[C@H](OC(C)=O)/C=C/[C@@](C)(O)C(=O)[C@@H](C)C/C=C/[C@H]3[C@@H]1O` (stereo partly drawn)?
TTR transcr act: 2

What do the screens show for `Cc1ccc(-n2c(O)c(/C=N/NC(=O)c3ccncc3)c(=O)[nH]c2=O)cc1`?
TTR transcr act: -2

What do the screens show for `Cc1ccc(-n2c(C)cc(/C=C3/C(=O)NC(=O)N(C)C3=O)c2C)cc1`?
TTR transcr act: 1

What do the screens show for `COc1ccc(N2C(=O)/C(=C/c3cc(C)n(-c4ccc(C)cn4)c3C)C(=O)NC2=S)c(OC)c1`?
TTR transcr act: 11*; HuH7 TTR inh: -1; TTR up confirm: -1

Results for CCn1c(C)cc(/C=C2\C(=O)NC(=O)N(c3ccccc3C)C2=O)c1C ?
TTR transcr act: 1

Results for CC(C)CCP(=O)(O)O ?
TTR transcr act: -1

Results for CCOC(=O)N1CCC(NC(=O)CCc2nc(C3=CCN(C)CC3)no2)CC1 ?
TTR transcr act: 10*; HuH7 TTR inh: 2; TTR up confirm: 0

What do the screens show for `COCCOC(=O)C1=C(N)OC(C)=C(C(=O)OC)C12C(=O)Nc1ccccc12` (stereo not drawn)?
TTR transcr act: 1

Results for CN1C(=O)C(Cc2ccsc2)C(=O)N(C)C1=O ?
TTR transcr act: 12*; HuH7 TTR inh: -8; TTR up confirm: 0

Results for CCOC1=C(N2CC2)C(=O)C(OCC)=C(N2CC2)C1=O ?
TTR transcr act: -1

What do the screens show for `O=C(/C=C/c1ccc2c(c1)OCO2)c1c(O)n(CCC2=CCCCC2)c(=O)[nH]c1=O`?
TTR transcr act: 1

Results for COC1CC=C2CCN3CCC4=C(CC(=O)OC4)C23C1 (stereo not drawn) ?
TTR transcr act: 0

How did CC(NC(=O)OC1CC2CCC1(C)C2(C)C)P(=O)(Oc1ccccc1)Oc1ccccc1 (stereo not drawn) do in these assays?
TTR transcr act: 5

What do the screens show for `COC(=O)C1CC(OC(C)=O)C(=O)[C@H]2C1(C)CC[C@H]1C(=O)OC(c3ccoc3)CC12C` (stereo partly drawn)?
TTR transcr act: -1

What do the screens show for `CN1C(=O)C(C2CCCCC2)C(=O)N(C)C1=O`?
TTR transcr act: 0

How did COc1ccc(Cn2c(N)c(C(=O)NCc3ccco3)c3nc4ccccc4nc32)cc1OC do in these assays?
TTR transcr act: 3

What do the screens show for `CC(C)OC(=O)C1C(c2ccc(I)cc2)CC2CCC1N2C` (stereo not drawn)?
TTR transcr act: -1

How did C[N+]1=C(N)NC2=C3CCCCC3ONC2C1 (stereo not drawn) do in these assays?
TTR transcr act: -1

What do the screens show for `C=C(C=O)CC1CC(O)[C@]2(C)OC3CC4OC5C[C@]6(C)O[C@]7(C)CCC8OC9C[C@]%10(C)OC%11C(C)=CC(=O)OC%11CC%10OC9C[C@@H](C)C8OC7CC6O[C@]5(C)C/C=C\C4OC3CC2O1` (stereo partly drawn)?
TTR transcr act: -5

Results for C[C@@]12CC[C@@H](c3cc4c(cc3C1)OCO4)N2c1ccccc1 ?
TTR transcr act: 6

What do the screens show for `COc1cc2c(c3oc4cccc(O)c4c(=O)c13)[C@@H]1C=CO[C@@H]1O2`?
TTR transcr act: 2

What do the screens show for `O=C(NC(CCC(O)CO)P(=O)(Oc1ccccc1)Oc1ccccc1)OCc1ccccc1` (stereo not drawn)?
TTR transcr act: -1

Results for O=C(NC12CC3CC(CC(C3)C1)C2)OC1CN2CCC1CC2 (stereo not drawn) ?
TTR transcr act: 13*; HuH7 TTR inh: -15; TTR up confirm: 0

How did Cc1cccc(-n2c(O)c(/C=N/NC(=O)c3ccncc3)c(=O)[nH]c2=O)c1 do in these assays?
TTR transcr act: 2

How did COc1ccc(C(=O)Nc2cccc(S(=O)(=O)NCc3ccco3)c2)cc1 do in these assays?
TTR transcr act: 11*; HuH7 TTR inh: -3; TTR up confirm: -1

How did COC(=O)C1C(c2ccc(C)cc2)CC2CCC1N2C (stereo not drawn) do in these assays?
TTR transcr act: -2

How did Cc1nc2ccccn2c1P(=S)(c1ccccc1)c1ccccc1 do in these assays?
TTR transcr act: 6

What do the screens show for `C=CCOC(=O)C1=C(C)OC(N)=C(C#N)C12C(=O)N(CN1CCOCC1)c1ccccc12` (stereo not drawn)?
TTR transcr act: 11*; HuH7 TTR inh: -11; TTR up confirm: 1

How did CN1C2CCC1C(C(=O)Oc1ccccc1)C(c1ccc(Cl)cc1)C2 (stereo not drawn) do in these assays?
TTR transcr act: 1

How did C[C@H](NC(=O)OCc1ccccc1)C(=O)NC(Cc1ccccc1)P(=O)(Oc1ccccc1)Oc1ccccc1 (stereo partly drawn) do in these assays?
TTR transcr act: 1

Results for Cc1c(P(=S)(c2ccccc2)c2ccccc2)c2ccccc2n1C ?
TTR transcr act: 4

Results for CN1C(=O)C(Cc2ccccc2)C(=O)N(C)C1=O ?
TTR transcr act: 0
